This note sets out measurements from PubChem BioAssay (EPA / NIEHS).

The source made the active and inactive calls. Rule for the calls: active = hit-call score of the fitted dose curve at least 0.9, where 1 is the maximum; inactive = score below 0.9.

Read-out in this assay: Tissue Factor, F3 (gene 2152)
The experiment in a line: BSK_CASM3C_TissueFactor: BioMAP Diversity Plus: CASM3C Assay for Tissue Factor Biomarker Activity (AID 2283052).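 Note: cell surface tissue factor protein level read by ELISA.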 To be noted: primary human coronary artery smooth muscle cells; actives raise or lower the signal.
Turning to `CN(C)C(=O)Nc1cccc(C(F)(F)F)c1`, the result was inactive.

For `COP(=O)(NC(C)=O)SC` (centres undefined), the outcome was inactive.

For `CN(C)NC(=O)CCC(=O)O`, the result was inactive.

As to `C[Si](Cn1cncn1)(c1ccc(F)cc1)c1ccc(F)cc1`, the outcome was inactive.

Consider `CCCOCC(=Nc1ccc(Cl)cc1C(F)(F)F)n1ccnc1`, for which the result was inactive.

As for `CC1=NNC(=O)N(/N=C/c2cccnc2)C1`, the outcome was inactive.

In the case of `C#CCC1=C(C)C(OC(=O)C2C(C=C(C)C)C2(C)C)CC1=O` (centres undefined), the result was inactive.

`COP(=O)(OC)C(O)C(Cl)(Cl)Cl` (centres undefined): the outcome was inactive.

For `COP(=O)(OC)SCn1c(=O)oc2cc(Cl)cnc21`, the outcome was inactive.

`CCOP(=S)(Oc1cnc(C(C)(C)C)nc1)OC(C)C` (centres undefined): the outcome was inactive.

With `CNC(=O)ON=C(SC)C(=O)N(C)C`, the outcome was inactive.

Consider `CCOP(=S)(OCC)SCCSCC`, for which the result was inactive.

Turning to `CNc1cnn(-c2cccc(C(F)(F)F)c2)c(=O)c1Cl`, the outcome was inactive.

As for `CC1(C(=O)Nc2ccc(O)c(Cl)c2Cl)CCCCC1`, the outcome was inactive.

For the compound `CN1COCN(Cc2cnc(Cl)s2)C1=N[N+](=O)[O-]`, the outcome was inactive.

For `CCCCSP(=O)(SCCCC)SCCCC`, the result was inactive.

On to `CC(C1CC1)C(O)(Cn1cncn1)c1ccc(Cl)cc1` (centres undefined), for which the outcome was inactive.

Take `CC[C@H](C)[C@H]1O[C@]2(C=C[C@@H]1C)C[C@@H]1C[C@@H](C/C=C(\C)[C@@H](O[C@H]3C[C@H](OC)[C@@H](O[C@H]4C[C@H](OC)[C@@H](NC)[C@H](C)O4)[C@H](C)O3)[C@@H](C)/C=C/C=C3\CO[C@@H]4[C@H](O)C(C)=C[C@@H](C(=O)O1)[C@]34O)O2`: the result was inactive.

As to `CC(C)=CC1C(C(=O)OCN2C(=O)C3=C(CCCC3)C2=O)C1(C)C` (centres undefined), the outcome was inactive.
